Screening results: PubChem, National Center for Advancing Translational Sciences (NCATS)
Pf growth 48h – inhibits P. falciparum growth in the first generation, 48 h | 5.9% of 310,000 active | P. falciparum luciferase growth in erythrocytes, 48 h | Potency, µM (doses to about 28.7 µM), without a hit: top-dose activity change, negative = inhibition, usual class: inhibitors; note: % is set by controls: 0 for no effect and ±100 for the full control effect
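Luciferase-expressing P. falciparum in infected erythrocytes (2% hematocrit, 0.1% parasitemia final) in RPMI 1640/0.5% Albumax were exposed to compound for 48 hours at 37 C, 5% CO2; growth read as luminescence.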
NS1 function inh – blocks influenza NS1 protein function | 0.4% of 270,000 active | Potency, µM (top dose mostly 46.1 µM), without a hit: at the highest dose activity, positive = more growth | AID 2326; calls by dose curve; note: actives are rising curves; nearly all actives have a fitted effect of over 50% in size
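Growth recovery, yeast-based: influenza A NS1 expressed in S. cerevisiae causes slow growth, and suppressors are detected by OD600. The parent strain without NS1 is used as positive control.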
SARS PLpro yeast – inhibitors of SARS-CoV papain-like protease in yeast; S. cerevisiae expressing SARS-CoV PLpro, growth rescue; Potency, µM (doses to about 32.9 µM), without a hit: at the top dose activity, positive = growth rescue, most hits filed as activators; 0.19% of 330,000 active; AID 485353; calls by dose curve; note: 0% is about no effect; nearly all actives have a fitted effect of over 55% in size
Pf growth 96h – P. falciparum growth inhibition at 96 hour, primary screen for plastid delayed-death inhibitors. 6.9% of 320,000 active. Potency, µM (top dose mostly 28.7 µM), without a hit: at the highest dose activity change, negative = inhibition, usual class: inhibitors. P. falciparum luciferase reporter growth, 96 h. AID 504834; note: % is set by controls: 0 for no effect and ±100 for the full control effect
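Compounds incubated with erythrocytes infected by luciferase-expressing P. falciparum (2% hematocrit, 0.05% parasitemia final) for 96 hours, 37 C in 5% CO2. Growth inhibition scored as decreased luciferase luminescence.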
RE007 growth inh – less growth of the S. pombe RE007 Vpr strain. S. pombe RE007 Vpr strain, BacTiter-Glo ATP luminescence, 24 h. Potency, µM (doses to about 92.2 µM), for the others: at the top dose activity change, negative = less growth, most hits filed as inhibitors. 0.21% of 360,000 active; active = well fitted falling curve with a large enough effect; inconclusive = small, poorly fitted or top-dose-only effect; inactive = no such curve, though single readings can be large or run the other way; note: % is set by controls: 0 for no effect and ±100 for the full control effect; nearly all actives have a fitted effect of over 50% in size
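Fission yeast RE007 carrying one integrated HIV-1 vpr copy, seeded at OD 0.01 in PMG+AL medium with 23 nL pinned compound. Grown 24 h at 30 degrees; viability read by BacTiter-Glo luminescence after 5 min.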
* marks the source's active call; other numbers are inactive results; ? = inconclusive; · = no result given; ! = a repeat was not active; [ ] = another dose, or the depositor's remark. An excerpt weighted towards active compounds, which were near 9.5% of everything screened. Unless noted, calls come from the whole dose curve; as a rule, active = well fitted inhibition curve with a large enough effect; inconclusive = small, poorly fitted or top-dose-only effect, or another doubt; inactive = no such curve, though single readings can be large or run the other way. Potency is the fitted concentration of half-maximal effect.

SMILES | Pf growth 48h | NS1 function inh | SARS PLpro yeast | Pf growth 96h | RE007 growth inh
CCCCC[n+]1ccn(C2=C([O-])c3ccccc3C(=O)/C2=N\S(=O)(=O)c2ccccc2)c1 | 2.9µM* | 11% | 0% | 5.9µM* | 0%
CCc1cc(C(=O)N2CCN(S(=O)(=O)c3cc(C)ccc3C)CC2)sc1C | 13µM* | · | -8% | ? | -13%
C[N+](C)(C)[C@H](Cc1c[nH]c(=S)[nH]1)C(=O)O | · | -3% | · | · | ·
CC1CCN(CC(=O)N2CCN(c3ccccc3)CC2)CC1 | -3% | 18% | 5% | -8% | 1%
Cc1cc(F)ccc1N1CCC(N2CCN(C(C)C)C(CCO)C2)CC1 (stereo not drawn) | -21% | -9% | -4% | 10µM* | -17%
CC(C)CN(C)c1nc(N)c(C(=O)N=C(N)N)nc1Cl | · | -12% | · | · | ·
CCCCNc1nc2ccccc2n1CC(=O)Nc1c(C)cccc1CC | -24% | -9% | 21% | ? | ·
CC(C)(C)NC(=O)c1ccncc1 | · | 7% | -2% | 10µM* | 5%
Fc1ccc(-c2ccnc3nc(N4CCOCC4)nn23)cc1 | 28% | 3% | -3% | ? | 11%
C=CCn1c(C)c(C(C)=O)c(N2CCN(C(c3ccccc3)c3ccccc3)CC2)nc1=S | ? | · | 5% | ? | -10%
CCCCn1c(SCC(=O)Nc2ccccc2C(F)(F)F)nc2ccsc2c1=O | 0% | 0% | -15% | 12µM* | 20%
CCc1nnc(NC(=O)c2cccc(S(=O)(=O)N3CCN(c4ccccc4)CC3)c2)s1 | · | 0% | 16% | 10µM* | 3%
CCc1nc2ccc(C(=O)NC(C)(C)C)cn2c1N(CC)Cc1cccc(Br)c1 | · | · | · | · | -26%
COC(=O)[C@]12CCCCC=C1N(CCC1=CCCCC1)C(=O)[C@H](CC(=O)N1CCOCC1)C2 | · | · | · | · | 0%
OC(COc1ccc(Cl)cc1)CN1CCC(Cc2ccccc2)CC1 (stereo not drawn) | -14% | 5% | 0% | ? | -8%
O=C(Nc1ccc2[nH]c(=O)[nH]c2c1)c1ccc([N+](=O)[O-])o1 | ? | · | -1% | 12µM* | -9%
CCOc1ccc(-n2c([S-])c(C(=O)Nc3ccc(S(=O)(=O)N4CCOCC4)cc3)[n+]3cc(C(N)=O)ccc23)cc1 | 12µM* | 3% | 0% | ? | 1%
COc1ccc(NC(=O)c2cc(-c3cc(Cl)ccc3OC)n[nH]2)c(C)c1 | · | · | · | · | 0%
O=C(NCCCN1CCOCC1)c1ccc(-n2nc(C(F)(F)F)cc2-c2cccs2)cc1 | 9.3µM* | 2% | -6% | · | 10%
CCn1c(SCc2nnc(-c3ccccc3)o2)nc2c1c(=O)n(C)c(=O)n2C | 9% | -4% | 7% | 6.6µM* | ·
CNC(=O)N(O)C1N(/N=C/c2c(F)cccc2Cl)C(=S)SC1(C)C (stereo not drawn) | 7% | -8% | 0% | 5% | 4%
COc1ccc(C(=O)O/N=C(\N)c2ccccc2Cl)cc1OC | 10%[0.00184 µM] | -31% | -6% | 5.2µM* | 16%
O=C(CN1CCN(C(c2ccccc2)c2ccccc2)CC1)N1CCN(c2ccccc2)CC1 | 12µM* | -1% | 0% | ? | -4%
CCN(CC)S(=O)(=O)c1cc(C(=O)Nc2cc(Cl)ccc2N2CCN(C)CC2)ccc1Cl | · | 2% | -2% | 2.6µM* | 7%[3.69 µM]
COc1ccc(NS(=O)(=O)NC(=O)c2c[nH]c3ccccc23)cc1 | 3% | -4% | 1% | 39% | 0%
SMILES | Pf growth 48h | NS1 function inh | SARS PLpro yeast | Pf growth 96h | RE007 growth inh
CCCCNC(=S)NNc1c(Cl)cc(Cl)cc1Cl | -2% | · | 14% | 8.3µM* | 31%
Cc1ccc(Cl)cc1NC(=O)c1cc2ccccc2cc1O | 0.93µM* | -1% | -5% | 0.29µM* | 4%
CC(=O)Nc1ccc(SC[C@H](Cc2ccccc2)N2CC[C@@H](C(C)(C)C)CCC2=O)cc1 | 1.9µM* | · | 4% | ? | -3%
c1ccc(-c2ccccc2OCCCCn2ccnc2)cc1 | 12µM* | -34% | 2% | ? | -8%
Cc1cc(C)n2nc(C(=O)Nc3ccc(S(=O)(=O)N4CCCC4)cc3)nc2n1 | 128% | -1% | 1% | 2.3µM* | -15%
O=S(=O)(c1ccc(=S)[nH]c1)N1CCCC1 | · | · | 11% | · | 12%
